Experimental data taken from PubChem BioAssay AID1159580 (chemical genetic matrix, 2015).
Values joined by “and” are separate entries in the source; they are usually repeats but may differ in a detail not shown here. Identical values can stand only once. Out of some 5,500 compounds screened, about 2,000 (36%) were called active. Not shown: some 18% with an inconclusive outcome. No stated cut-off is given here; in the data, active means normalized growth mostly below about 0.91 (no sharp cut-off); inconclusive means no clear call, values can overlap the other calls; inactive means mostly above about 0.92. This is one part of the list.

Experiment: chemical genetic growth profiling, strain panel (AID 1159580);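 further: tested at 20 µM; growth read once vehicle control cultures reached saturation at 30 °C; 1 = growth at the plate median or of vehicle wells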
Conditions: growth OD

Measured: normalized growth

CCCn1c(=O)c2[nH]c(C3CCCC3)nc2n(CCC)c1=O
inactive: S. cerevisiae deletion strains, locus YJR043C, strain POL32, stronger effect = lower value 0.989 | S. cerevisiae deletion strains, locus YJR075W, strain HOC1, stronger effect = lower value 0.968 and 0.985 | S. cerevisiae deletion strains, locus YKL009W, strain mrt4, stronger effect = lower value 0.966 | S. cerevisiae deletion strains, locus YKL068W, stronger effect = lower value 0.965 | S. cerevisiae deletion strains, locus YKL085W, strain MDH1 (second series), stronger effect = lower value 0.994 | S. cerevisiae deletion strains, locus YKL085W, strain MDH1, stronger effect = lower value 0.994 | S. cerevisiae deletion strains, locus YKL160W, strain elf1, stronger effect = lower value 0.996 | S. cerevisiae deletion strains, locus YKL190W, strain CNB1, stronger effect = lower value 0.981 | S. cerevisiae deletion strains, locus YKR001C, strain vps1, stronger effect = lower value 0.964 | S. cerevisiae deletion strains, locus YKR026C, strain gcn3, stronger effect = lower value 0.998 | S. cerevisiae deletion strains, locus YKR091W, strain srl3, stronger effect = lower value 0.982 | S. cerevisiae deletion strains, locus YLL001W, strain dnm1, stronger effect = lower value 0.986 | S. cerevisiae deletion strains, locus YLL026W, stronger effect = lower value 0.974 | S. cerevisiae deletion strains, locus YLL041C, strain sdh2, stronger effect = lower value 0.979 | S. cerevisiae deletion strains, locus YLR027C, strain aat2, stronger effect = lower value 0.987 | S. cerevisiae deletion strains, locus YLR039C, strain RIC1, stronger effect = lower value 0.881 | S. cerevisiae deletion strains, locus YLR058C, strain SHM2, stronger effect = lower value 0.982 | S. cerevisiae deletion strains, locus YLR102C, strain apc9, stronger effect = lower value 0.957 | S. cerevisiae deletion strains, locus YLR221C, strain rsa3, stronger effect = lower value 1 | S. cerevisiae deletion strains, locus YLR258W, strain gsy2, stronger effect = lower value 0.963 | S. cerevisiae deletion strains, locus YLR262C, strain YPT6 (second series), stronger effect = lower value 0.965 | S. cerevisiae deletion strains, locus YLR262C, strain YPT6, stronger effect = lower value 0.854 | S. cerevisiae deletion strains, locus YLR268W, strain sec22, stronger effect = lower value 0.957 | S. cerevisiae deletion strains, locus YLR320W, strain mms22, stronger effect = lower value 0.974 | S. cerevisiae deletion strains, locus YLR330W, strain CHS5, stronger effect = lower value 0.98 | S. cerevisiae deletion strains, locus YLR342W, strain FKS1 (second series), stronger effect = lower value 0.979 | S. cerevisiae deletion strains, locus YLR342W, strain FKS1, stronger effect = lower value 0.987 | S. cerevisiae deletion strains, locus YLR357W, strain rsc2, stronger effect = lower value 0.986 | S. cerevisiae deletion strains, locus YLR370C, strain arc18, stronger effect = lower value 0.986 | S. cerevisiae deletion strains, locus YLR371W, strain rom2, stronger effect = lower value 0.951 | S. cerevisiae deletion strains, locus YLR384C, strain iki3, stronger effect = lower value 0.995 | S. cerevisiae deletion strains, locus YLR418C, strain cdc73, stronger effect = lower value 1.01 | S. cerevisiae deletion strains, locus YML016C, strain PPZ1, stronger effect = lower value 0.992 | S. cerevisiae deletion strains, locus YML032C, strain rad52, stronger effect = lower value 0.959 | S. cerevisiae deletion strains, locus YML120C, strain ndi1, stronger effect = lower value 0.997 | S. cerevisiae deletion strains, locus YML124C, strain tub3, stronger effect = lower value 0.972 | S. cerevisiae deletion strains, locus YMR058W, strain fet3, stronger effect = lower value 1 | S. cerevisiae deletion strains, locus YMR078C, strain ctf18, stronger effect = lower value 0.972 | S. cerevisiae deletion strains, locus YMR125W, strain sto1, stronger effect = lower value 0.994 | S. cerevisiae deletion strains, locus YMR129W, stronger effect = lower value 0.968 | S. cerevisiae deletion strains, locus YMR205C, strain PFK2, stronger effect = lower value 0.967 | S. cerevisiae deletion strains, locus YMR223W, strain ubp8, stronger effect = lower value 0.97 | S. cerevisiae deletion strains, locus YMR231W, strain pep5, stronger effect = lower value 0.994 | S. cerevisiae deletion strains, locus YMR263W, strain SAP30, stronger effect = lower value 0.993 | S. cerevisiae deletion strains, locus YMR307W, strain GAS1, stronger effect = lower value 0.947 | S. cerevisiae deletion strains, locus YNL067W, strain RPL9B, stronger effect = lower value 0.986 | S. cerevisiae deletion strains, locus YNL071W, strain lat1, stronger effect = lower value 0.997 | S. cerevisiae deletion strains, locus YNL128W, strain TEP1, stronger effect = lower value 1 | S. cerevisiae deletion strains, locus YNL153C, strain GIM3, stronger effect = lower value 0.998 and 0.965 | S. cerevisiae deletion strains, locus YNL175C, strain NOP13, stronger effect = lower value 0.977 | S. cerevisiae deletion strains, locus YNL197C, strain WHI3, stronger effect = lower value 0.976 | S. cerevisiae deletion strains, locus YNL209W, strain ssb2, stronger effect = lower value 0.994 | S. cerevisiae deletion strains, locus YNL224C, strain SQS1, stronger effect = lower value 0.975 | S. cerevisiae deletion strains, locus YNL233W, strain BNI4, stronger effect = lower value 0.991 | S. cerevisiae deletion strains, locus YNL248C, strain rpa49, stronger effect = lower value 0.992 | S. cerevisiae deletion strains, locus YNL250W, strain rad50, stronger effect = lower value 0.973 | S. cerevisiae deletion strains, locus YNL271C, strain bni1, stronger effect = lower value 0.974 | S. cerevisiae deletion strains, locus YNL298W, strain CLA4, stronger effect = lower value 0.972 | S. cerevisiae deletion strains, locus YNL307C, strain MCK1, stronger effect = lower value 0.97 | S. cerevisiae deletion strains, locus YNL322C, strain KRE1 (second series), stronger effect = lower value 0.986 | S. cerevisiae deletion strains, locus YNL322C, strain KRE1, stronger effect = lower value 0.984 and 0.987 | S. cerevisiae deletion strains, locus YNR049C, strain mso1, stronger effect = lower value 0.984 | S. cerevisiae deletion strains, locus YNR052C, strain pop2, stronger effect = lower value 0.975 | S. cerevisiae deletion strains, locus YOL006C, strain TOP1, stronger effect = lower value 0.986 | S. cerevisiae deletion strains, locus YOL012C, strain htz1 0.878 | S. cerevisiae deletion strains, locus YOL147C, strain pex11, stronger effect = lower value 0.962 | S. cerevisiae deletion strains, locus YOR001W, strain rrp6, stronger effect = lower value 0.995 | S. cerevisiae deletion strains, locus YOR061W, strain CKA2, stronger effect = lower value 0.995 | S. cerevisiae deletion strains, locus YOR069W, strain VPS5, stronger effect = lower value 0.989 | S. cerevisiae deletion strains, locus YOR070C, strain gyp1, stronger effect = lower value 0.993 | S. cerevisiae deletion strains, locus YOR080W, strain dia2, stronger effect = lower value 0.984 | S. cerevisiae deletion strains, locus YOR083W, strain WHI5 (second series), stronger effect = lower value 0.989 | S. cerevisiae deletion strains, locus YOR083W, strain WHI5, stronger effect = lower value 1.01 | S. cerevisiae deletion strains, locus YOR106W, strain vam3, stronger effect = lower value 0.996 | S. cerevisiae deletion strains, locus YOR136W, strain idh2, stronger effect = lower value 0.954 | S. cerevisiae deletion strains, locus YOR144C, strain elg1, stronger effect = lower value 0.965 | S. cerevisiae deletion strains, locus YOR184W, strain ser1, stronger effect = lower value 0.955 | S. cerevisiae deletion strains, locus YOR265W, strain rbl2, stronger effect = lower value 0.991 | S. cerevisiae deletion strains, locus YOR270C, strain vph1, stronger effect = lower value 0.998 | S. cerevisiae deletion strains, locus YOR290C, strain snf2, stronger effect = lower value 0.923 | S. cerevisiae deletion strains, locus YOR316C, strain cot1, stronger effect = lower value 0.977 | S. cerevisiae deletion strains, locus YPL051W, strain arl3, stronger effect = lower value 0.987 | S. cerevisiae deletion strains, locus YPL055C, strain LGE1, stronger effect = lower value 0.976 | S. cerevisiae deletion strains, locus YPL078C, strain atp4, stronger effect = lower value 0.994 | S. cerevisiae deletion strains, locus YPL106C, strain sse1, stronger effect = lower value 0.976 | S. cerevisiae deletion strains, locus YPL240C, strain hsp82, stronger effect = lower value 0.983 | S. cerevisiae deletion strains, locus YPL241C, strain CIN2, stronger effect = lower value 0.954 and 1.01 | S. cerevisiae deletion strains, locus YPR119W, strain clb2, stronger effect = lower value 0.967 | S. cerevisiae deletion strains, locus YPR141C, strain kar3, stronger effect = lower value 0.977 | S. cerevisiae deletion strains, locus YPR163C, strain tif3, stronger effect = lower value 0.969 | S. cerevisiae deletion strains, locus YPR167C, strain met16, stronger effect = lower value 0.982 | S. cerevisiae deletion strains, strain wtn01, stronger effect = lower value 0.98 | S. cerevisiae strains, strain wild type, stronger effect = lower value 0.981
